Test results reported in PubChem BioAssay (Tox21).
Where “and” joins values, the source holds several entries; their conditions need not be identical. Identical values can stand only once. Inconclusive results are not listed. Some structures have more than one record in an assay (separate samples or runs), and their calls can disagree. Calls of active or inactive are those of the source. Unless noted, calls come from the whole dose curve; as a rule, active = well fitted curve in the direction sought with a large enough effect in the repeat runs; inconclusive = weak or mixed curves; inactive = no such curve, though single readings can be large; an effect the other way counts as inactive or inconclusive.

Assays:
[1] = qHTS assay to identify small molecule antagonists of the androgen receptor (AR) signaling pathway using the MDA cell line in the presence of 0.5 nM R1881 - cell viability counter screen (AID 1259242); note: nearly all actives have a fitted effect of over 45% in size
Outline: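 MDA-kb2 cells (human breast carcinoma, stably carrying MMTV-luciferase reporter) were exposed to compounds with 0.5 nM R1881 (final) for 16 hr at 37C, 0% CO2; viability then read as live-cell protease fluorescence (CellTiter-Fluor, 30 min) in the same wells.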

[2] = qHTS assay to identify small molecule HDAC inhibitors (AID 1259364); note: top concentration of the series differs between compounds; nearly all actives have a fitted effect of over 45% in size
Outline: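 Wild-type HCT-116 cells were plated overnight, exposed to compounds for 2 h at 37 °C, then given HDAC-Glo class I/II luminogenic reagent for 30 min at room temperature before luminescence was read.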

[3] = qHTS assay to identify small molecule HDAC inhibitors - cell viability counter screen (AID 1259365); note: series mostly up to about 92 µM; nearly all actives have a fitted effect of over 50% in size
Outline: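 Cytotoxicity was gauged in wild-type HCT-116 cells after a brief 2hr treatment with DMSO-dissolved compounds at 37C and 5% CO2, using CellTiter-Glo luminescence developed for 30min at room temperature.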

[4] = qHTS assay to identify small molecule antagonists of the sonic hedgehog signaling (Shh) pathway - cell viability counter screen (AID 1259367); note: nearly all actives have a fitted effect of over 55% in size
Outline: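 NIH/3T3-derived Gli1-Luc reporter cells (2,000 per well) rested 4 hr at 37 C, then received DMSO compounds plus conditioned medium. After 23 hr of treatment, CellTiter-Fluor was added for 1 hr at 37C and fluorescence read.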

[5] = qHTS assay to identify small molecule agonists of the sonic hedgehog signaling (Shh) pathway (AID 1259368; calls by dose curve; note: series mostly up to about 92 µM; nearly all actives have a fitted effect of over 15% in size)
Outline: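 NIH/3T3-derived 3T3Gli1-Luc cells carrying a stably integrated Gli1 response element–firefly luciferase reporter were plated, left 4 hr at 37 C, then given compounds in DMSO for 24 hr. Luminescence was read 30 min after adding luciferase reagent.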

[6] = qHTS assay to identify small molecule antagonists of the sonic hedgehog signaling (Shh) pathway (AID 1259369; calls by dose curve; note: nearly all actives have a fitted effect of over 45% in size; note: potency is the fitted concentration of half-maximal effect)
Outline: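 NIH/3T3-derived 3T3Gli1-Luc cells with stably integrated Gli1-Luc reporter were preincubated 4hr at 37 C, then given compounds in DMSO plus Shh conditioned medium and incubated 24hr. Firefly luciferase luminescence read after 30min reagent at room temperature.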

[7] = qHTS assay to identify small molecule agonists of the estrogen receptor beta (ER-beta) signaling pathway - cell viability counter screen (AID 1259380); note: nearly all actives have a fitted effect of over 30% in size; note: potency is the fitted concentration of half-maximal effect
Outline: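 ER-beta-UAS-bla HEK293T cells in medium with 2% charcoal-stripped FBS were preincubated 6 hr at 37C, dosed with compound in DMSO for 16 hr, then after the bla read, CellTiter-Glo was added for 30 min at room temperature; luminescence recorded.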

[8] = qHTS assay to identify small molecule antagonists of the estrogen receptor beta (ER-beta) signaling pathway - cell viability counter screen (AID 1259382); note: nearly all actives have a fitted effect of over 55% in size; note: potency is the fitted concentration of half-maximal effect
Outline: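 ER-beta-UAS-bla HEK293T cells (2,000/well, 2% charcoal-stripped FBS) were pre-incubated 6 hr at 37C, then given compound plus 1nM final 17-beta-estradiol for 16 hr. Viability was read in the same wells by CellTiter-Glo luminescence after 30 min at room temperature.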

[9] = qHTS assay to identify small molecule agonists or antagonists of the thyroid stimulating hormone receptor (TSHR) signaling pathway - wild type cell line counter screen (AID 1259384; calls by dose curve)
Outline: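 Wild-type HEK293 cells were plated 18 h at 37 C/5% CO2, pin-dosed with compound plus Ro20-1724 medium, held 30 min at room temperature, then given cAMP-d2 and anti-cAMP-cryptate; fluorescence was read after 1 h. Fifteen concentrations, triplicate.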

[10] = target: Thyrotropin receptor (Homo sapiens) (UniProt P16473); assay: qHTS assay to identify small molecule antagonists of the thyroid stimulating hormone receptor (TSHR) signaling pathway (AID 1259385; calls by dose curve; note: nearly all actives have a fitted effect of over 20% in size)
Thyrotropin receptor (Homo sapiens), sequence (P16473 whole entry, looked up): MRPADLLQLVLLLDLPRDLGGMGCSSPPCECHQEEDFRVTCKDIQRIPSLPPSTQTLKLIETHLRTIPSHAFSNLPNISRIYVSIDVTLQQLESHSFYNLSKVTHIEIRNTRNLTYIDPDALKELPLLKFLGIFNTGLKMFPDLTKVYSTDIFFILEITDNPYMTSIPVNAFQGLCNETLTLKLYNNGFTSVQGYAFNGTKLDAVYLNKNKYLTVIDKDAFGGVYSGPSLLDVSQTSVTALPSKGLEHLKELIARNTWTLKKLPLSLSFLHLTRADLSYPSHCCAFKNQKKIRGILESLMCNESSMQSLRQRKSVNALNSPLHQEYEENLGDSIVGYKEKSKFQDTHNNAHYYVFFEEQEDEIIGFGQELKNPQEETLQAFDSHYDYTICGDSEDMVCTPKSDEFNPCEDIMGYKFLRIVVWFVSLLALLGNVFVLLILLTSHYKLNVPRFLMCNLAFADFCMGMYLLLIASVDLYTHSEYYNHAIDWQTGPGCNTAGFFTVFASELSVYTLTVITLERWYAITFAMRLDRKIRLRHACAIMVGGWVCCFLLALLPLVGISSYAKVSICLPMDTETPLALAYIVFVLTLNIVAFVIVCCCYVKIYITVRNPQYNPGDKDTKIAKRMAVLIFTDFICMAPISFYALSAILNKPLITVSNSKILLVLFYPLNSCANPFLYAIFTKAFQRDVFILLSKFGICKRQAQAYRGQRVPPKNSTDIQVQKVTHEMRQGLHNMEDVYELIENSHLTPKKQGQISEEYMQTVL
Outline: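 TSHR-HEK293 cells were plated and held 18 h at 37C/5% CO2, then given compound plus Ro20-1724 and stimulated with TSH at 1.5 ng/mL final. After 30 min at room temperature, cAMP was detected with cAMP-d2/anti-cAMP-cryptate (1 h) by fluorescence.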

[11] = qHTS assay to identify small molecule agonists of the sonic hedgehog signaling (Shh) pathway - cell viability counter screen (AID 1259366); note: nearly all actives have a fitted effect of over 50% in size
Outline: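 Stable Gli1-Luc NIH/3T3 clone, 2,000 cells/well. Compound exposure 24hr at 37C. Read-out: CellTiter-Fluor fluorescence.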

[12] = target: Estrogen receptor beta (Homo sapiens) (UniProt Q92731); assay: qHTS assay to identify small molecule agonists of the estrogen receptor beta (ER-beta) signaling pathway (AID 1259377; active = well fitted activation curve with a large enough effect in the signal ratio in the repeat runs, not every such curve was filed as active; the % refers to the signal ratio)
Estrogen receptor beta (Homo sapiens), sequence (Q92731 whole entry, looked up): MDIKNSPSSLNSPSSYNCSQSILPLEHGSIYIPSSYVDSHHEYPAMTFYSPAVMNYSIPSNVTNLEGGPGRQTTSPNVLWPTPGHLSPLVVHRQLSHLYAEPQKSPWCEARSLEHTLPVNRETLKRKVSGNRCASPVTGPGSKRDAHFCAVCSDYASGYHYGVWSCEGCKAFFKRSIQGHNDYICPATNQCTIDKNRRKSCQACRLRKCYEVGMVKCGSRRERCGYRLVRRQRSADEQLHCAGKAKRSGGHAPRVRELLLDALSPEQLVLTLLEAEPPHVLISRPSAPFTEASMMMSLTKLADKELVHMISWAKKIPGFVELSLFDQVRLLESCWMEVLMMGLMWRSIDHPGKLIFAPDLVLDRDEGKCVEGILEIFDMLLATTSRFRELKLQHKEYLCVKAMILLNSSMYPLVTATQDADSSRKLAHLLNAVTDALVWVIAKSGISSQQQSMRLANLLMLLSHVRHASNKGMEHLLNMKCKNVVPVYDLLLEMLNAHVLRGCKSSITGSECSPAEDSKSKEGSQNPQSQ
Outline: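 Measured by fluorescence intensity from a B/G FRET beta-lactamase substrate (2 h, room temperature) in ER-beta-UAS-bla HEK293T cells treated with DMSO-dissolved compounds for 16 hr at 37C and 5% CO2.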

[13] = qHTS assay to identify small molecule agonists of the androgen receptor (AR) signaling pathway in the presence of an antagonist - cell viability counter screen (AID 1259379); note: series mostly up to about 92 µM; nearly all actives have a fitted effect of over 25% in size
Outline: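 MDA-kb2 human breast carcinoma cells (stable MMTV-luciferase, AR/GR responsive) were seeded 3,000 cells/well, pre-incubated 5 hr at 37C without CO2, then given 3.0uM nilutamide and compounds at 15 concentrations for 16 hr. Viability was read by CellTiter-Fluor fluorescence.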

[14] = target: Estrogen receptor (Homo sapiens) (UniProt P03372); assay: qHTS assay to identify small molecule antagonists of the estrogen receptor alpha (ER-alpha) signaling pathway using the BG1 cell line in the presence of 0.1 nM 17-beta-estradiol (AID 1259244); note: nearly all actives have a fitted effect of over 50% in size; note: potency is the fitted concentration of half-maximal effect
Estrogen receptor (Homo sapiens), sequence (P03372 whole entry, looked up): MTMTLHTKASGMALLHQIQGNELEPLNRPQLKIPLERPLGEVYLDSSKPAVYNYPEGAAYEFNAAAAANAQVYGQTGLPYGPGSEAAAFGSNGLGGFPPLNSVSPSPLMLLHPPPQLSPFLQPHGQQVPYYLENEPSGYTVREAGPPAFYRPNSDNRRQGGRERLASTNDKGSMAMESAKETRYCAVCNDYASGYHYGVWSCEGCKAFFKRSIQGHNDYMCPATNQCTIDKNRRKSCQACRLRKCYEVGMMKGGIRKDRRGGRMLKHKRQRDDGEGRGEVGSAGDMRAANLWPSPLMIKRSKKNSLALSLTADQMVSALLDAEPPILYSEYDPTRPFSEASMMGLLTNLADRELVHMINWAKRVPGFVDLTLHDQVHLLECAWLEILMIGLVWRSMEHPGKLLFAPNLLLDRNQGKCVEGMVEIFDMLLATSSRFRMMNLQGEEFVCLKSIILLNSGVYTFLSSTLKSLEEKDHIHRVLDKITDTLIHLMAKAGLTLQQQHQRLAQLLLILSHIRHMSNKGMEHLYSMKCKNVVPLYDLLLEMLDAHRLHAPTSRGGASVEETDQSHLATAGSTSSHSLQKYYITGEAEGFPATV
Outline: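 VM7Luc4E2 cells (endogenous full-length ER-alpha, stable 4xERE-luciferase) were grown 5 days in phenol red-free medium with charcoal-stripped FBS, then exposed 22 h at 37C to compounds plus 0.1 nM (final) 17beta-estradiol; ONE-Glo luminescence read-out.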

[15] = qHTS assay to identify small molecule phospholipidosis (PLD) inducers (AID 1259344; active = well fitted curve in the direction sought with a large enough effect; an effect the other way counts as inactive or inconclusive)
Outline: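 HepG2 cells on collagen I, attached 4 h at 37 C, were co-treated with compound and LipidTOX Red dye for 24 h at 37 C, then fixed with paraformaldehyde plus Hoechst 33342 and imaged by high-content microscopy for phospholipid accumulation.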

[16] = target: Estrogen receptor (Homo sapiens) (UniProt P03372); assay: qHTS assay to identify small molecule agonists of the estrogen receptor alpha (ER-alpha) signaling pathway in the presence of an antagonist (AID 1259383; calls by dose curve; note: top concentration of the series differs between compounds; nearly all actives have a fitted effect of over 15% in size)
Outline: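 VM7Luc4E2 cells (endogenous full-length ER-alpha, 4×ERE-luciferase) were precultured 5 days in phenol red-free medium with 10% charcoal-stripped FBS, given 10.0nM ICI-182,780 (final), then treated with compounds at 15 concentrations for 22hr at 37C; luminescence read with ONE-Glo.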

[17] = target: Estrogen receptor beta (Homo sapiens) (UniProt Q92731); assay: qHTS assay to identify small molecule antagonists of the estrogen receptor beta (ER-beta) signaling pathway (AID 1259378; active = well fitted inhibition curve with a large enough effect in the signal ratio in the repeat runs, not every such curve was filed as active; the % refers to the signal ratio; note: potency is the fitted concentration of half-maximal effect)
Outline: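 ER-beta-UAS-bla HEK293T (GripTite) cells in 2% charcoal-stripped FBS medium were preincubated 6 hr at 37C, dosed with compound, then stimulated with 1 nM E2 (final) for 16 hr; beta-lactamase reporter read by B/G FRET fluorescence after 2 hr substrate loading.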

Measured: Potency

OC[P+](CO)(CO)CO
inactive: [1] | [2] | [3] | [4] | [5] | [7] | [8] | [9] | [10]
31 µM (active) and inactive: [6]

CC(C)(C)OOC(C)(C)CCC(C)(C)OOC(C)(C)C
not listed: [8] | [14] | [15] | [16] | [17]
inactive: all other assays above

NCCc1cc(O)c(O)cc1O
not listed: [10] | [11] | [12] | [17]
inactive: all other assays above

C1CCNCC1
not listed: [1] | [15] | [17]
inactive: all other assays above

Nc1cccc2ccccc12
not listed: [6] | [12] | [14] | [15] | [17]
inactive: all other assays above

CN1C[C@H](C(=O)N[C@]2(C)O[C@@]3(O)[C@@H]4CCCN4C(=O)[C@H](Cc4ccccc4)N3C2=O)C=C2c3cccc4[nH]cc(c34)C[C@H]21
27.4 µM (active) and inactive: [14]
active: [17] 27.4 µM | [7] 21.8 µM and 7.16 µM | [8] 54.7 µM
not listed: [4] | [6] | [9] | [11] | [13]
inactive: all other assays above

CCOC(=O)c1cncn1C(C)c1ccccc1 (centres undefined)
not listed: [12] | [17]
inactive: all other assays above

O=C1CC[C@@]2(O)[C@H]3Cc4ccc(O)c5c4[C@@]2(CCN3CC2CC2)[C@H]1O5
not listed: [11] | [14] | [16] | [17]
inactive: all other assays above

C[N+](C)(C)CCOC(=O)C(O)(c1ccccc1)c1ccccc1
not listed: [6] | [9] | [10] | [14] | [16] | [17]
inactive: all other assays above

O=C(O)C(F)(F)C(F)(F)C(F)(F)C(F)(F)C(F)(F)C(F)(F)C(F)(F)C(F)(F)F
active: [7] 12.2 µM
not listed: [8] | [9] | [12] | [15] | [17]
inactive: all other assays above
